biological target: Cyclin-dependent kinase 4 (Homo sapiens) (UniProt P11802); conditions: at 1 µM;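 further: enzyme tested as the CDK4–cyclin D complex, with the value reported as mean percent inhibition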
Sequence (P11802 whole entry): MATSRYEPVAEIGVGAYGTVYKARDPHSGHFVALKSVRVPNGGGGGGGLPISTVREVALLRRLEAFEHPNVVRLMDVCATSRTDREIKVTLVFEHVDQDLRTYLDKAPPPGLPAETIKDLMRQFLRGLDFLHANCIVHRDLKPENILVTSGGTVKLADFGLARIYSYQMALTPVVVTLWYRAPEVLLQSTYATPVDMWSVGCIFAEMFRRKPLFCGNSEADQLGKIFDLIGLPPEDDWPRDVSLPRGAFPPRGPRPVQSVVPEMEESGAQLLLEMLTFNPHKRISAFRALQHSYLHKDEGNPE

Compound | inhibition [%]
CC(=O)Nc1cccc(C#Cc2cncnc2Nc2ccc(OCc3cccc(F)c3)c(Cl)c2)c1 | 1.74
CCn1c(-c2nonc2N)nc2ccccc21 | 3.08
COc1cccc(-n2ncc3c(N/N=C/c4ccc(F)cc4)ncnc32)c1 | 17.3
CCN1CCC(CC(=O)Nc2n[nH]c3nnc(-c4cccc(F)c4F)cc23)CC1 | 32.5
COc1cc(Nc2nccc(Nc3ccc4c(C)n[nH]c4c3)n2)cc(OC)c1OC | 3.18
CCn1c(-c2nonc2N)nc2cnc(Oc3cccc(NC(=O)c4ccc(N(C)C)cc4)c3)cc21 | 1.34
COc1ccc(-c2oc3ncnc(N)c3c2-c2ccc(NC(=O)Nc3cc(C(F)(F)F)ccc3F)cc2)cc1 | 5.04
CCN(CC)S(=O)(=O)c1ccc(OC)c(Nc2ncc(-c3ccccc3)o2)c1 | 2.74
Fc1ccc(-c2nn3ncccc3c2-c2ccnc(Nc3ccc4c(c3)OCCO4)n2)cc1 | 1.86
CCCN(CCS(C)(=O)=O)Cc1ccc(-c2ccc3ncnc(Nc4ccc(OCc5cccc(F)c5)c(Cl)c4)c3c2)o1 | 5.06
CCn1c(-c2nonc2N)nc2c(C#CC(C)(C)O)nc(OC[C@H](N)c3ccccc3)cc21 | 2.26
COc1cccc(-c2c[nH]c3c(N/N=C/c4ccncc4)ncnc23)c1 | 45.7
c1cc(-c2cnn3nc(N4CCOCC4)ccc23)nc(NC2CC2)n1 | 57.8
CN(C)CCOc1ccc(-c2nc(-c3ccncc3)c(-c3ccc4c(c3)CC/C4=N\O)[nH]2)cc1 | 6.21
CCc1nn2ncccc2c1-c1ccnc(NC2CC2)n1 | 17.6
Clc1ccc(-c2nn3ncccc3c2-c2ccnc(Nc3ccccc3)n2)cc1 | 2.58
COc1cc(/C=N/Nc2ncnc3[nH]ncc23)ccc1O | 5.18
NS(=O)(=O)c1ccc(Nc2ncc(-c3ccccc3)o2)cc1 | 26.5
COc1ccc2[nH]c3c4[nH]c5ccc(OC)cc5c4c4c(c3c2c1)C(=O)NC4=O | 7.55

biological target: Cyclin-dependent kinase 5 (Homo sapiens) (UniProt Q00535); conditions: at 0.1 µM;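 further: enzyme tested as the CDK5/p35 complex, values are mean percent inhibition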
Sequence (Q00535 whole entry, looked up): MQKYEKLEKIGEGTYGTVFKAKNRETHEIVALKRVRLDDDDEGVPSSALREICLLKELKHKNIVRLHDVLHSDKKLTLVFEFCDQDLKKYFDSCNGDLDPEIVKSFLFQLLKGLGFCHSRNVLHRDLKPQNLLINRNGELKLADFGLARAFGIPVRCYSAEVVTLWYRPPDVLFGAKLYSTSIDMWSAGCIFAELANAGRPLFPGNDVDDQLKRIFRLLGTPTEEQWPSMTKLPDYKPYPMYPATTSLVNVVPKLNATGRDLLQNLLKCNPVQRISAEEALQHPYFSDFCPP

Compound | inhibition [%]
O=C(Nc1n[nH]c2cc(-c3ccc(F)cc3)ccc12)C1CC1 | 0.56
O=S(=O)(CCNCc1ccc(-c2ccc3ncnc(Nc4ccc(OCc5cccc(F)c5)c(Cl)c4)c3c2)o1)c1ccccc1 | 0.05
COc1cc2ncn(-c3cc(OCc4ccccc4C(F)(F)F)c(C(=O)N(C)C)s3)c2cc1OC | 0.01
COc1ccc(-c2cc3c(N)ncnc3o2)cc1 | 1.53
Cc1ccc2c(-c3ccnc(Nc4ccccc4)n3)c(-c3ccc(F)cc3)nn2n1 | 0.32
Nc1nc(-c2cccc(Cl)c2)c(-c2ccc3ncccc3n2)s1 | 0.34
CNC(=O)c1cncc(/C=C/c2ccccc2Cl)c1 | 0.19
COc1ccc2c(-c3ccnc(Nc4cccc(OC(F)(F)F)c4)n3)cnn2n1 | 5.51
CCCN1CCC(c2ccc(Nc3nc(Nc4cc(F)ccc4C(N)=O)c4cc[nH]c4n3)c(OC)c2)CC1 | 2.09
COc1cc2c(cc1Nc1nc(Nc3ccsc3C(N)=O)c3cc[nH]c3n1)N(C(=O)CN(C)C)CCC2(C)C | 6.36
Fc1ccc(-c2cc(-c3c[nH]nc3-c3ccccn3)ccn2)cc1 | -0.24
CCNC(=O)O[C@H]1CN[C@H](C#Cc2cc3ncnc(Nc4ccc(OCc5cccc(F)c5)c(Cl)c4)c3s2)C1 | 0.38
c1ccc(COc2ccc(Nc3ncnc4ccc(-c5ccco5)cc34)cc2)cc1 | 0.18
NC(=O)c1sc(-n2cnc3ccc(C(F)(F)F)cc32)cc1OCc1ccccc1Br | -0.39
CS(=O)(=O)CCNCc1ccc(-c2ccc3ncnc(Nc4ccc(OCc5ccccc5)c(C(F)(F)F)c4)c3c2)o1 | 0.23
CC(=O)Nc1cccc(C#Cc2cncnc2Nc2ccc(OCc3cccc(F)c3)c(Cl)c2)c1 | 0.82
CCn1c(-c2nonc2N)nc2ccccc21 | 0.59
COc1cccc(-n2ncc3c(N/N=C/c4ccc(F)cc4)ncnc32)c1 | 9.38
CCN1CCC(CC(=O)Nc2n[nH]c3nnc(-c4cccc(F)c4F)cc23)CC1 | 1.05
COc1cc(Nc2nccc(Nc3ccc4c(C)n[nH]c4c3)n2)cc(OC)c1OC | 1.21
CCn1c(-c2nonc2N)nc2cnc(Oc3cccc(NC(=O)c4ccc(N(C)C)cc4)c3)cc21 | 0.66
COc1ccc(-c2oc3ncnc(N)c3c2-c2ccc(NC(=O)Nc3cc(C(F)(F)F)ccc3F)cc2)cc1 | 1.02
CCN(CC)S(=O)(=O)c1ccc(OC)c(Nc2ncc(-c3ccccc3)o2)c1 | 0.99
Fc1ccc(-c2nn3ncccc3c2-c2ccnc(Nc3ccc4c(c3)OCCO4)n2)cc1 | 0.45
